Assay results taken from PubChem BioAssay (NCATS).
Several values for one entry are separate records, joined by “and”; a condition that tells them apart may be missing. Identical values can stand only once. Inconclusive results are not listed. Activity calls are given as the source filed them. Unless noted, calls come from the whole dose curve; as a rule, active = well fitted curve in the direction sought with a large enough effect; inconclusive = small, poorly fitted or top-dose-only effect, or another doubt; inactive = no such curve, though single readings can be large; an effect the other way counts as inactive or inconclusive.

What was measured:
[1] = target: Cytochrome P450 2C9 (Homo sapiens) (UniProt P11712); experiment: Cytochrome P450 family 2 subfamily C member 9 (CYP2C9) small molecule antagonists: luciferase biochemical (cell-free) qHTS assay (AID 1645842; active = well fitted curve in the direction sought with a large enough effect in the repeat runs; an effect the other way counts as inactive or inconclusive; note: nearly all actives have a fitted effect of over 55% in size)
Chain of Cytochrome P450 2C9 (Homo sapiens) (P11712 whole entry, looked up): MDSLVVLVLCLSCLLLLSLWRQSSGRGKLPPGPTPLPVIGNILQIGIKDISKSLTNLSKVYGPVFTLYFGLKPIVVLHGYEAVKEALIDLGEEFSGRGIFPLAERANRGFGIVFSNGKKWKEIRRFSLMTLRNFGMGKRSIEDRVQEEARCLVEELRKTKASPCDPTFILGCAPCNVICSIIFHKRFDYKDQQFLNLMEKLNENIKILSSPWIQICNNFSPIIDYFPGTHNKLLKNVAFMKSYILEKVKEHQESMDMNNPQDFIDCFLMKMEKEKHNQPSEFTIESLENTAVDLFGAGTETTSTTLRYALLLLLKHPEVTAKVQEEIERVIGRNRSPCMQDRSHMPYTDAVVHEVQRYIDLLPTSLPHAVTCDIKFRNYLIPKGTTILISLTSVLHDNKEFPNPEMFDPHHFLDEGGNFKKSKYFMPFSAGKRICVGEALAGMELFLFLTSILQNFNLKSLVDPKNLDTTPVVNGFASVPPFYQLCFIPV
Summary of the method: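 Luminescence, after 20 min with luciferin detection reagent, reflected CYP2C9 turnover during a 1 h NADPH-driven reaction at 37C. Enzyme-substrate mix contained 0.4% bovine serum albumin and was preincubated with compound 10 min at room temperature.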

[2] = Primary qHTS for inhibitors of nuclear receptor binding SET domain protein 2 (NSD2) in an isogenic RCH-ACV NSD2 p.E1099K mutant (9B) (AID 1645876); note: nearly all actives have a fitted effect of over 70% in size
[3] = Primary qHTS for inhibitors of nuclear receptor binding SET domain protein 2 (NSD2) in an RCH-ACV wild type WT cells (2C) (AID 1645877); note: nearly all actives have a fitted effect of over 70% in size
Potency is the fitted concentration of half-maximal effect.

SMILES | Potency [1] | Potency [2] | Potency [3]
Cc1nc(C#Cc2ccnc(Cl)c2)c(C)n1-c1ccc(F)cc1 | inactive | 11.5 µM (active) | 11.5 µM (active)
Nc1nccc(-c2c(-c3ccc(F)cc3)ncn2C2CCCCC2)n1 | 16.9 µM (active) | 9.16 µM (active) and 11.8 µM (active) | 14.5 µM (active) and 10.5 µM (active)
O=C(NCCO)c1cccc(-c2cc(Nc3ccc(OC(F)(F)F)cc3)ncn2)c1 | 21.3 µM (active) | 18.3 µM (active) | 18.3 µM (active)
O=C1C(Cc2ccc(O)cc2)N2C(=O)CCN(C(=O)NCc3ccccc3)C2CN1Cc1cccc2ccccc12 (configuration not stated) | 10.7 µM (active) | 3.65 µM (active) | 5.15 µM (active)
Cc1c(OCc2cccc(-c3ccc(C(=O)O)cc3)c2)cc2c(c1C)C(=O)C(C1CCCC1)C2 (configuration not stated) | 19 µM (active) | inactive | inactive
Cc1ccc(S(=O)(=O)NCc2ccc(C(=O)NCCN(Cc3ccccc3)C(C)C)cc2)cc1 | 9.52 µM (active) | 16.3 µM (active) | 23 µM (active)
COc1ccccc1OCCNCC(O)CCOc1cccc2[nH]c3ccccc3c12 (configuration not stated) | 0.301 µM (active) | 18.3 µM (active) | 14.5 µM (active)
O=C(N[C@H]1CCC[C@H](CO)C1)C1CCN(c2nc3cc(Cl)c(-c4ccc(Cl)cc4)cc3o2)CC1 | inactive | 20.5 µM (active) | 16.3 µM (active)
Cc1nc(Nc2cnn(C3CCNCC3)c2)nc2c1N(C)C(=O)c1cc3ccccc3cc1N2C | 1.07 µM (active) | 5.15 µM (active) | 2.05 µM (active)
